Measurements published in PubChem BioAssay (Tox21).
Results filed as inconclusive are left out. The source made the active and inactive calls. Unless noted, calls come from the whole dose curve; as a rule, active = well fitted curve in the direction sought with a large enough effect in the repeat runs; inconclusive = weak or mixed curves; inactive = no such curve, though single readings can be large; an effect the other way counts as inactive or inconclusive.

Key:
[1] = qHTS assay to identify small molecule agonists of the hypoxia (HIF-1) signaling pathway - cell viability counter screen (AID 1224844; calls by dose curve; note: nearly all actives have a fitted effect of over 50% in size; note: potency is the fitted concentration of half-maximal effect)
In short: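 Tox21 10K compounds were added to HRE-bla ME-180 cells (0.5% dialyzed FBS) and incubated 17 hrs at 37C; ATP-based CellTiter-Glo luminescence then reported cell viability in the same wells.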

[2] = qHTS assay to identify small molecule agonists of H2AX (AID 1224845; active = well fitted activation curve with a large enough effect in the signal ratio in the repeat runs, not every such curve was filed as active; the % refers to the signal ratio; note: potency is the fitted concentration of half-maximal effect)
In short: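 Wild-type CHO-K1 cells plated overnight, then exposed 3 hr at 37C to compounds at 15 concentrations (0.76% DMSO). Lysed, then HTRF anti-pH2AX(S139)-cryptate/anti-H2AX-d2 detection after 24 hr at room temperature; emissions 665 and 620 nm.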

[3] = qHTS assay to identify small molecule agonists of the hypoxia (HIF-1) signaling pathway (AID 1224846; active = well fitted activation curve with a large enough effect in the signal ratio in the repeat runs, not every such curve was filed as active; the % refers to the signal ratio)
In short: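 Steps: seed ME-180 HRE-bla cells (2,000/well, 0.5% dialyzed FBS); incubate 5 hrs at 37C; pin-transfer compounds or DMSO; incubate 17 hrs; add LiveBLAzer B/G substrate CCF4-AM; measure reporter activation by FRET.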

[4] = qHTS assay to identify small molecule agonists of H2AX - cell viability counter screen (AID 1224847; calls by dose curve; note: nearly all actives have a fitted effect of over 30% in size; note: potency is the fitted concentration of half-maximal effect; for activity change, negative = cytotoxicity: top concentration of the series differs between compounds)
In short: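 Read-out: CellTiter-Glo luminescence, 30 min RT. Cells: wild-type CHO-K1, 1000/well, 10% FBS, plated overnight at 37C. Treatment: 15 concentrations, 3 hr, 37C, 0.76% DMSO.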

[5] = qHTS RealTime-Glo MT Cell Viability Assay in HepG2 cells - 24 hour (AID 1224867); note: nearly all actives have a fitted effect of over 50% in size; note: potency is the fitted concentration of half-maximal effect
In short: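 Luminescence read-out: viable HepG2 cells reduce a prosubstrate to a NanoLuc substrate, giving a signal proportional to live cell number. Reads taken at 0, 8, 16, 24, 32 and 40 h of compound exposure at 37 C.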

[6] = qHTS RealTime-Glo MT Cell Viability Assay in HEK293 cells - 32 hour (AID 1224868); note: nearly all actives have a fitted effect of over 50% in size; note: potency is the fitted concentration of half-maximal effect; for activity change, negative = cytotoxic: top concentration of the series differs between compounds
In short: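 Nonlytic real-time viability readout: viable cells convert prosubstrate to NanoLuc substrate, giving luminescence proportional to live cell number. HEK293, 600 cells/well, compound added after 5 h, continuous culture at 37 C.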

[7] = A CellTox Green Cytotoxicity Assay to monitor cytotoxicity in HEK293 cells - 0 hour (AID 1224869); note: nearly all actives have a fitted effect of over 50% in size
In short: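 Cytotoxicity was tracked continuously in HEK293 cells by a DNA-binding dye excluded from viable cells. Compounds were transferred in DMSO 5 h after seeding; fluorescence was recorded at intervals up to 40 h.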

[8] = molecular target: Thyrotropin receptor (Homo sapiens) (UniProt P16473); test: qHTS assay to identify small molecule agonists of the thyroid stimulating hormone receptor (TSHR) signaling pathway (AID 1224843; calls by dose curve; note: nearly all actives have a fitted effect of over 45% in size)
Thyrotropin receptor (Homo sapiens), sequence (P16473 whole entry, looked up): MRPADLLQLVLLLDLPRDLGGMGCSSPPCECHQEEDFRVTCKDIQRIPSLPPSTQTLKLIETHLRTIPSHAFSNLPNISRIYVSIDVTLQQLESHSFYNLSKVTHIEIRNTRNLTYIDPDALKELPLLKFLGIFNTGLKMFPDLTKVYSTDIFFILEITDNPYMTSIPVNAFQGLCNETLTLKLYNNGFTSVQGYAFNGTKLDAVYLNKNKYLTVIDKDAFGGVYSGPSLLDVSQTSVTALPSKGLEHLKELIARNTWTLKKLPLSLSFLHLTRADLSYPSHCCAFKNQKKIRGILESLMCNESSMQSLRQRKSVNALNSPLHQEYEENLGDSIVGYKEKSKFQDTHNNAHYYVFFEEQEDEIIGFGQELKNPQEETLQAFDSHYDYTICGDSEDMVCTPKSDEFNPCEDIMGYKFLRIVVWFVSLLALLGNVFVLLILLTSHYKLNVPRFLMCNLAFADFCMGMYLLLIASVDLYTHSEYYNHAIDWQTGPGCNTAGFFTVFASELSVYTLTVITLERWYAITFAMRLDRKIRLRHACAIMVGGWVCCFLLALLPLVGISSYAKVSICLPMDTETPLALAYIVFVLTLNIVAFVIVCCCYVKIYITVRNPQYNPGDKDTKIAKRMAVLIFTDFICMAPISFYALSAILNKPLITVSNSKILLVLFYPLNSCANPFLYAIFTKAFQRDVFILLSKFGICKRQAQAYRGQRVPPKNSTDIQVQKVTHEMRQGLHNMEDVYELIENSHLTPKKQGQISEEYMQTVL
In short: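 TSHR-expressing HEK293 cells (800 per well) were exposed to compounds for 30 min at room temperature. cAMP was then detected by HTRF competition with cAMP-d2 and anti-cAMP cryptate, read after 1 h at room temperature. Fifteen concentrations, triplicate.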

[9] = qHTS assay to identify small molecule antagonists of the estrogen related receptor (ERR) signaling pathway from Tox21 library (AID 1224848); note: nearly all actives have a fitted effect of over 50% in size; note: potency is the fitted concentration of half-maximal effect
In short: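 Cells: ERR line, 2,000/well; 6 h preincubation 37 C/5% CO2. Cpd in DMSO via pin tool; 18 h, 37 C. ONE-Glo, 30 min RT, luminescence.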

[10] = qHTS assay to identify small molecule agonists of the estrogen related receptor (ERR) signaling pathway from Tox21 library (AID 1224849; calls by dose curve; note: nearly all actives have a fitted effect of over 15% in size); conditions: ERR reporter cell line, ONE-Glo luciferase, 18 h; at 92.4 µM (top of the series) unless noted
In short: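 Agonist signal is luciferase luminescence from an ERR reporter cell line treated 18 h at 37 C with DMSO-dissolved compounds, read 30 min after ONE-Glo addition at room temperature.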
% is set by controls: 0 for no effect and ±100 for the full control effect.

CCC(C(=O)OCCOCCN(CC)CC)c1ccccc1 (stereo unspecified)
inactive: Potency [1] | Potency [2] | outcome [3] | Potency [4] | Potency [5] | Potency [6] | Potency [7]

CCc1c2c(nc3ccc(OC(=O)N4CCC(N5CCCCC5)CC4)cc13)-c1cc3c(c(=O)n1C2)COC(=O)[C@]3(O)CC
inactive: Potency [8] | outcome [3] | Potency [4] | Potency [5]
active: Potency [6] 2.68 µM

CCCCN(CCCC)C(=S)SSC(=S)N(CCCC)CCCC
active: Potency [4] 112 µM | Potency [6] 43.2 µM
inactive: Potency [8] | Potency [5]

[O]=[Bi]
inactive: activity change, negative = cytotoxicity [1] 28.4% [at 6.97 µM] | activation (H2AX phosphorylation) [2] -0.036% [at 14 µM] | activation [3] 0% [at 7.01 µM] | activity change, negative = cytotoxicity [4] 2.81% [at 14 µM] | activity, negative = inhibition [9] -9.31% [at 8.39 µM] | activity change, positive = activation [10] -10.5% [at 8.39 µM] | activity change, negative = cytotoxicity [5] 3.35% [at 6.97 µM] | activity change, negative = cytotoxic [6] 4.51% [at 6.97 µM] | cytotoxicity [7] -1.07% [at 6.97 µM]

NCC1CCCC(CN)C1 (stereo unspecified)
inactive: Potency [1] | Potency [2] | outcome [3] | Potency [4] | Potency [9] | activity change, positive = activation [10] -0.124% | Potency [5] | Potency [6] | Potency [7]

O=C(Nc1ccc([N+](=O)[O-])cc1)Nc1ccc([N+](=O)[O-])cc1
inactive: Potency [8] | Potency [2] | outcome [3] | Potency [7]
active: Potency [6] 7.56 µM

C[C@@H]1C[C@H]2[C@@H]3CCC4=CC(=O)C=C[C@]4(C)[C@@]3(F)[C@@H](O)C[C@]2(C)[C@H]1C(=O)CO
inactive: Potency [8] | Potency [2] | Potency [4] | Potency [5] | Potency [6]

COc1cc2c(cc1OC)-c1cc(=Nc3c(C)cc(C)cc3C)n(C)c(=O)n1CC2
active: Potency [9] 13.3 µM
inactive: Potency [1] | Potency [2] | outcome [3] | Potency [4] | activity change, positive = activation [10] -48.8% [at 42.5 µM] | Potency [5] | Potency [7]

CCC(=O)Oc1ccc(/C(CC)=C(\CC)c2ccc(OC(=O)CC)cc2)cc1
active: Potency [9] 27.3 µM | Potency [6] 17.4 µM
inactive: Potency [8] | Potency [4] | activity change, positive = activation [10] -47.8% | Potency [5] | Potency [7]

Cc1ccc(/C=N/n2c(-c3ccccc3)csc2=S)cc1
inactive: Potency [8] | Potency [2] | outcome [3] | Potency [9] | activity change, positive = activation [10] 4.75% [at 42.5 µM] | Potency [5] | Potency [6]

CC(C)C(=O)O
inactive: Potency [1] | Potency [2] | outcome [3] | Potency [4] | Potency [5] | Potency [6] | Potency [7]

CCCCC/C(=C\c1ccccc1)CO
active: Potency [4] 112 µM
inactive: Potency [8] | Potency [2] | outcome [3] | Potency [5] | Potency [6] | Potency [7]

CCOC(=O)C(C)Oc1ccc(Oc2nc3ccc(Cl)cc3o2)cc1 (stereo unspecified)
active: Potency [6] 49 µM
inactive: Potency [1] | Potency [2] | outcome [3] | Potency [4] | Potency [9] | activity change, positive = activation [10] -11.6% | Potency [7]

COC(=O)CC(=O)C(C)(C)C
inactive: Potency [8] | Potency [2] | Potency [4] | Potency [5] | Potency [6] | Potency [7]

O=[N+]([O-])c1cccc(S(=O)(=O)NCCNS(=O)(=O)c2cccc([N+](=O)[O-])c2)c1
inactive: Potency [1] | Potency [2] | outcome [3] | Potency [4] | Potency [9] | activity change, positive = activation [10] -12.7% [at 42.5 µM] | Potency [5] | Potency [6] | Potency [7]

C/C=C(\C)C(=O)OCCC(C)CCC=C(C)C (stereo unspecified)
inactive: Potency [1] | Potency [2] | outcome [3] | Potency [4] | Potency [5] | Potency [6] | Potency [7]

CN(C)C(=O)Nc1ccc(Oc2ccc(Cl)cc2)cc1
active: Potency [4] 89.8 µM | Potency [9] 13.7 µM | Potency [6] 38.9 µM
inactive: Potency [1] | Potency [2] | outcome [3] | activity change, positive = activation [10] -44.7% | Potency [5]

Oc1ccc(Nc2ccccc2)cc1
active: Potency [9] 24.3 µM | Potency [6] 21.9 µM
inactive: Potency [8] | outcome [3] | Potency [4] | activity change, positive = activation [10] -35.9% | Potency [7]

CC(C)CCCCCCOC(=O)CCCCC(=O)OCCCCCCC(C)C
inactive: Potency [1] | Potency [2] | outcome [3] | Potency [4] | Potency [5] | Potency [6]

CCc1nn(CCCN2CCN(c3cccc(Cl)c3)CC2)c(=O)n1CCOc1ccccc1
active: Potency [5] 23.9 µM | Potency [6] 8.49 µM
inactive: Potency [8] | Potency [2] | outcome [3] | Potency [7]

CC(CCO)CCc1ccccc1 (stereo unspecified)
inactive: Potency [1] | Potency [2] | outcome [3] | Potency [4] | Potency [5] | Potency [6] | Potency [7]

CCC(=O)OC/C=C/c1ccccc1
inactive: Potency [1] | Potency [2] | outcome [3] | Potency [4] | Potency [5] | Potency [6] | Potency [7]

CCOC(=O)CC(=O)C(=O)OCC
inactive: Potency [8] | outcome [3] | activity change, positive = activation [10] -57.1% | Potency [5] | Potency [7]
active: Potency [9] 27.3 µM | Potency [6] 49 µM

C=CC(C)=CCC=C(C)C
inactive: Potency [1] | Potency [2] | outcome [3] | Potency [4] | Potency [5] | Potency [6]

Nc1ccc(S(=O)(=O)O)cc1
inactive: Potency [1] | Potency [2] | outcome [3] | Potency [4] | Potency [9] | activity change, positive = activation [10] 2.73% | Potency [5] | Potency [6] | Potency [7]

COc1cc2ncnc(Nc3ccc(F)c(Cl)c3)c2cc1OCCCN1CCOCC1
active: Potency [4] 55.2 µM | Potency [9] 13.3 µM | Potency [6] 9.52 µM
inactive: Potency [8] | outcome [3] | activity change, positive = activation [10] -47.8% [at 42.5 µM] | Potency [7]

CC[C@H](NC(=O)c1cc(F)ccc1NS(=O)(=O)c1cccc2cccnc12)c1ccccc1
inactive: Potency [8] | Potency [2] | Potency [4] | activity change, positive = activation [10] -48.4% | Potency [6] | Potency [7]
active: Potency [9] 32.5 µM | Potency [5] 52 µM

CC1C2CC(CC2C2CCCC(O)C2)C1(C)C (stereo unspecified)
active: Potency [4] 89.8 µM
inactive: Potency [5] | Potency [6] | Potency [7]

C[N+](C)(C)CCOC(N)=O
inactive: Potency [1] | Potency [2] | Potency [4] | Potency [5] | Potency [6] | Potency [7]

CCCCC(=O)O[C@]1(C(=O)CO)[C@@H](C)C[C@H]2[C@@H]3CCC4=CC(=O)C=C[C@]4(C)[C@@]3(F)[C@@H](O)C[C@@]21C
inactive: outcome [3] | activity change, positive = activation [10] -45.4% | Potency [7]
active: Potency [1] 34.7 µM | Potency [2] 113 µM | Potency [9] 54.5 µM

Cc1nc2ccccn2c(=O)c1CCN1CCC(C(=O)c2ccc(F)cc2)CC1
inactive: Potency [1] | Potency [2] | Potency [4] | activity change, positive = activation [10] -25.4% [at 42.5 µM] | Potency [5] | Potency [7]
active: Potency [6] 7.56 µM
